The results in this text go back to PMC11006913.

What all share (experiment): PBM; 200 nM protein, PBS
What all share (conditions): dsDNA, one strand shown

Assay [1] has as its target HOXC10 (Homo sapiens, UniProt Q9NYD6 254-340).
Assay [2] concerns the target ALX3 (Homo sapiens, UniProt O95076 139-225, N203Q).
Assay [3] deals with T1, NKX2-6 (Homo sapiens, UniProt A6NCS4 118-204).
T1 sequence: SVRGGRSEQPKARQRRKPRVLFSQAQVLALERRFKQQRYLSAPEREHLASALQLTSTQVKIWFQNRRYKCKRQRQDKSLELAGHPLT

The target in assay [4] is HOXC10 (Homo sapiens, UniProt Q9NYD6 254-340, K271E).
Sequence of HOXC10 (Homo sapiens, UniProt Q9NYD6 254-340, K271E) (Q9NYD6 254-340 K271E): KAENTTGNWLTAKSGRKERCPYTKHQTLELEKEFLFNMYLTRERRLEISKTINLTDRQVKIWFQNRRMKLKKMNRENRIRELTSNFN
Assay [5] deals with ALX3 (Homo sapiens, UniProt O95076 139-225).
Sequence of ALX3 (Homo sapiens, UniProt O95076 139-225) (O95076 139-225): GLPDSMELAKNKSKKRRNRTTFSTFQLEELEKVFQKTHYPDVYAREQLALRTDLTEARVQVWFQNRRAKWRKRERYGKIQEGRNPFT
Assay [6] deals with ALX3 (Homo sapiens, UniProt O95076 139-225, L168Q).
Sequence of ALX3 (Homo sapiens, UniProt O95076 139-225, L168Q) (O95076 139-225 L168Q): as the sequence (O95076 139-225) above, with L30Q counted along it
For assay [7], the target named is T2, NKX2-6 (Homo sapiens, UniProt A6NCS4 118-204, F151L).
T2 sequence: T1 sequence with F34L

Assay [8] concerns the target ALX3 (Homo sapiens, UniProt O95076 139-225, L168V).
Assay [9] addresses ALX3 (Homo sapiens, UniProt O95076 139-225, N203S).
The target in assay [10] is T3, NKX2-6 (Homo sapiens, UniProt A6NCS4 118-204, R150C).
T3 sequence: T1 sequence with R33C

Assay [11] deals with T4, PAX4 (Homo sapiens, UniProt O43316 9-242, R200K).
T4 sequence: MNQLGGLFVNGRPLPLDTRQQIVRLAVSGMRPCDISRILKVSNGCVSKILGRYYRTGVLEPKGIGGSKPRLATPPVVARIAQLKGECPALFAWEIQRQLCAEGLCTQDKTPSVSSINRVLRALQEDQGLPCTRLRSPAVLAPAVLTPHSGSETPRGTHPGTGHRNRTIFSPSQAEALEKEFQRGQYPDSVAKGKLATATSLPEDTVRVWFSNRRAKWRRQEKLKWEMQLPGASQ

The target in assay [12] is PRRX1 (Homo sapiens, UniProt P54821 80-166, F113S).
Sequence of PRRX1 (Homo sapiens, UniProt P54821 80-166, F113S) (P54821 80-166 F113S): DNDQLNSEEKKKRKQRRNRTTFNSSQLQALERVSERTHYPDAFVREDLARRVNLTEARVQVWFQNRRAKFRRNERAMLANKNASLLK
The target of assay [13] is T5, PAX4 (Homo sapiens, UniProt O43316 9-242).
T5 sequence: T4 sequence with K192R

For assay [14], the target named is HOXB6 (Homo sapiens, UniProt P17509 132-218, K202E).
Sequence of HOXB6 (Homo sapiens, UniProt P17509 132-218, K202E) (P17509 132-218 K202E): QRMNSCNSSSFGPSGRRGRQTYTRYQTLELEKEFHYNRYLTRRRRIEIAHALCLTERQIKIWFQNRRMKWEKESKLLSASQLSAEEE
Assay [15] deals with HOXD13 (Homo sapiens, UniProt P35453 263-343, T313R).
Sequence of HOXD13 (Homo sapiens, UniProt P35453 263-343, T313R) (P35453 263-343 T313R): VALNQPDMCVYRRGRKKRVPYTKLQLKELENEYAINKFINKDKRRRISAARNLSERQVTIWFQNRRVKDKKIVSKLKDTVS
In assay [16] the target is T6, PAX4 (Homo sapiens, UniProt O43316 9-242, R200Q).
T6 sequence: T4 sequence with K192Q

Assay [17] has as its target HOXD13 (Homo sapiens, UniProt P35453 263-343).
Assay [18] concerns the target T7, PAX4 (Homo sapiens, UniProt O43316 9-242, F177V).
T7 sequence: T4 sequence with F169V, K192R

Assay [19] deals with T8, PAX4 (Homo sapiens, UniProt O43316 9-242, F177Y).
T8 sequence: T4 sequence with F169Y, K192R

For assay [20], the target named is HOXD13 (Homo sapiens, UniProt P35453 263-343, T313A).
Sequence of HOXD13 (Homo sapiens, UniProt P35453 263-343, T313A) (P35453 263-343 T313A): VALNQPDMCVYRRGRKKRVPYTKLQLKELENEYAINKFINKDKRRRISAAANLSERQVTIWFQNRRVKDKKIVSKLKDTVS
In assay [21] the target is T9, PAX4 (Homo sapiens, UniProt O43316 9-242, R227W).
T9 sequence: T4 sequence with K192R, R219W

Assay [22] concerns the target PRRX1 (Homo sapiens, UniProt P54821 80-166).
Assay [23] deals with HOXB6 (Homo sapiens, UniProt P17509 132-218).
Sequence of HOXB6 (Homo sapiens, UniProt P17509 132-218) (P17509 132-218): as the sequence (P17509 132-218 K202E) above, with E71K counted along it
Assay [24] addresses PROP1 (Homo sapiens, UniProt O75360 56-141).
The target in assay [25] is PROP1 (Homo sapiens, UniProt O75360 56-141, R99H).
Sequence of PROP1 (Homo sapiens, UniProt O75360 56-141, R99H) (O75360 56-141 R99H): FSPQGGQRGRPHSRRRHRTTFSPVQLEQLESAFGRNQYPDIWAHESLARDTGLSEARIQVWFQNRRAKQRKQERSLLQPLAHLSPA
In assay [26] the target is PROP1 (Homo sapiens, UniProt O75360 56-141, F88S).
Sequence of PROP1 (Homo sapiens, UniProt O75360 56-141, F88S) (O75360 56-141 F88S): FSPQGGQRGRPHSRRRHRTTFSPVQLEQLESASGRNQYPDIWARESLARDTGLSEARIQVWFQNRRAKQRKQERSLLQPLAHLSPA

Changes are numbered by the printed parent chain.

Sequence of HOXC10 (Homo sapiens, UniProt Q9NYD6 254-340) (Q9NYD6 254-340): as the sequence (Q9NYD6 254-340 K271E) above, with E18K counted along it
Sequence of HOXD13 (Homo sapiens, UniProt P35453 263-343) (P35453 263-343): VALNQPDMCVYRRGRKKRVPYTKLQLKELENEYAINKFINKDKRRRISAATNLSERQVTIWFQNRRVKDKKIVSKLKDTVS
Sequence of PROP1 (Homo sapiens, UniProt O75360 56-141) (O75360 56-141): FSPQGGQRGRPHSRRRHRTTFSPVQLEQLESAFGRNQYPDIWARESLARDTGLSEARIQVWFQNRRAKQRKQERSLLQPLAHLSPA
Sequence of ALX3 (Homo sapiens, UniProt O95076 139-225, L168V) (O95076 139-225 L168V): as the sequence (O95076 139-225) above, with L30V counted along it
Sequence of ALX3 (Homo sapiens, UniProt O95076 139-225, N203S) (O95076 139-225 N203S): as the sequence (O95076 139-225) above, with N65S counted along it
Sequence of PRRX1 (Homo sapiens, UniProt P54821 80-166) (P54821 80-166): as the sequence (P54821 80-166 F113S) above, with S34F counted along it
Sequence of ALX3 (Homo sapiens, UniProt O95076 139-225, N203Q) (O95076 139-225 N203Q): as the sequence (O95076 139-225) above, with N65Q counted along it

Consider CCCCCAGG, for which the binding signal in assay [1] is 10.1 upbm affinity estimate (log intensity, higher = more binding, comparable within an allelic series); in assay [2] it was 7.76 upbm affinity estimate (log intensity, higher = more binding, comparable within an allelic series); in assay [3] it was 9.38 upbm affinity estimate (log intensity, higher = more binding, comparable within an allelic series); in [4] it was 10.1 upbm affinity estimate (log intensity, higher = more binding, comparable within an allelic series); in assay [5] it was 7.79 upbm affinity estimate (log intensity, higher = more binding, comparable within an allelic series); in assay [6] it was 7.67 upbm affinity estimate (log intensity, higher = more binding, comparable within an allelic series). Moreover, the binding signal in assay [7] was 9.1 upbm affinity estimate (log intensity, higher = more binding, comparable within an allelic series); in assay [8], 7.72 upbm affinity estimate (log intensity, higher = more binding, comparable within an allelic series); in assay [9], 7.71 upbm affinity estimate (log intensity, higher = more binding, comparable within an allelic series).
As to ACCGGGCT, the binding signal in assay [1] was 10.1 upbm affinity estimate (log intensity, higher = more binding, comparable within an allelic series); in assay [10] it was 9.65 upbm affinity estimate (log intensity, higher = more binding, comparable within an allelic series); in assay [4] it was 10.1 upbm affinity estimate (log intensity, higher = more binding, comparable within an allelic series).
Take CGCCCCCG: the binding signal in assay [1] was 10 upbm affinity estimate (log intensity, higher = more binding, comparable within an allelic series); in [11], 9.05 upbm affinity estimate (log intensity, higher = more binding, comparable within an allelic series); in assay [12], 9.19 upbm affinity estimate (log intensity, higher = more binding, comparable within an allelic series); in [13], 9.27 upbm affinity estimate (log intensity, higher = more binding, comparable within an allelic series); in assay [14], 8.93 upbm affinity estimate (log intensity, higher = more binding, comparable within an allelic series); in assay [15] it was 9.18 upbm affinity estimate (log intensity, higher = more binding, comparable within an allelic series). The binding signal is 9.26 upbm affinity estimate (log intensity, higher = more binding, comparable within an allelic series) in assay [16]; 9.19 upbm affinity estimate (log intensity, higher = more binding, comparable within an allelic series) in assay [17]; 9.01 upbm affinity estimate (log intensity, higher = more binding, comparable within an allelic series) in assay [18]; 9.94 upbm affinity estimate (log intensity, higher = more binding, comparable within an allelic series) in assay [4]; 8.92 upbm affinity estimate (log intensity, higher = more binding, comparable within an allelic series) in assay [19]; 9.4 upbm affinity estimate (log intensity, higher = more binding, comparable within an allelic series) in assay [20]. The binding signal was 9.12 upbm affinity estimate (log intensity, higher = more binding, comparable within an allelic series) in assay [21]; 9.18 upbm affinity estimate (log intensity, higher = more binding, comparable within an allelic series) in assay [22]; 8.91 upbm affinity estimate (log intensity, higher = more binding, comparable within an allelic series) in [23].
Take CTCCCCCC: the binding signal in assay [1] was 9.99 upbm affinity estimate (log intensity, higher = more binding, comparable within an allelic series); in assay [11], 9.31 upbm affinity estimate (log intensity, higher = more binding, comparable within an allelic series); in assay [13] it was 9.32 upbm affinity estimate (log intensity, higher = more binding, comparable within an allelic series); in assay [16], 9.28 upbm affinity estimate (log intensity, higher = more binding, comparable within an allelic series); in assay [18] it was 9.04 upbm affinity estimate (log intensity, higher = more binding, comparable within an allelic series); in assay [4], 9.94 upbm affinity estimate (log intensity, higher = more binding, comparable within an allelic series). The binding signal in assay [19] was 9.19 upbm affinity estimate (log intensity, higher = more binding, comparable within an allelic series); in [24], 6.67 upbm affinity estimate (log intensity, higher = more binding, comparable within an allelic series); in assay [25], 6.5 upbm affinity estimate (log intensity, higher = more binding, comparable within an allelic series); in [26] it was 5.95 upbm affinity estimate (log intensity, higher = more binding, comparable within an allelic series); in assay [21] it was 9.13 upbm affinity estimate (log intensity, higher = more binding, comparable within an allelic series).
In the case of CCCCACCG, the binding signal is 10.2 upbm affinity estimate (log intensity, higher = more binding, comparable within an allelic series) in assay [1]; 9.41 upbm affinity estimate (log intensity, higher = more binding, comparable within an allelic series) in assay [11]; 9.56 upbm affinity estimate (log intensity, higher = more binding, comparable within an allelic series) in assay [13]; 9.46 upbm affinity estimate (log intensity, higher = more binding, comparable within an allelic series) in [16]; 9.14 upbm affinity estimate (log intensity, higher = more binding, comparable within an allelic series) in assay [18]; 10.1 upbm affinity estimate (log intensity, higher = more binding, comparable within an allelic series) in assay [4]. Moreover, the binding signal in assay [19] was 9.27 upbm affinity estimate (log intensity, higher = more binding, comparable within an allelic series); in [21], 9.33 upbm affinity estimate (log intensity, higher = more binding, comparable within an allelic series).
AGGGCGGA: the binding signal was 9.89 upbm affinity estimate (log intensity, higher = more binding, comparable within an allelic series) in assay [1]; 9.35 upbm affinity estimate (log intensity, higher = more binding, comparable within an allelic series) in [15]; 9.36 upbm affinity estimate (log intensity, higher = more binding, comparable within an allelic series) in assay [17]; 9.9 upbm affinity estimate (log intensity, higher = more binding, comparable within an allelic series) in [4]; 9.37 upbm affinity estimate (log intensity, higher = more binding, comparable within an allelic series) in [20].
